Shown are actives, neighbours in structure and some others; about 4.6% of the full set was active somewhere.
D1 PAM: human D1 dopamine receptor positive modulation; potentiation, % at 10 µM; HEK293 TREx D1 cells, calcium flux, dopamine EC20 potentiation; P21728; hit rate 0.036% among 360,000; in the data active = potentiation above about 30%
Target sequence (P21728 whole entry, looked up): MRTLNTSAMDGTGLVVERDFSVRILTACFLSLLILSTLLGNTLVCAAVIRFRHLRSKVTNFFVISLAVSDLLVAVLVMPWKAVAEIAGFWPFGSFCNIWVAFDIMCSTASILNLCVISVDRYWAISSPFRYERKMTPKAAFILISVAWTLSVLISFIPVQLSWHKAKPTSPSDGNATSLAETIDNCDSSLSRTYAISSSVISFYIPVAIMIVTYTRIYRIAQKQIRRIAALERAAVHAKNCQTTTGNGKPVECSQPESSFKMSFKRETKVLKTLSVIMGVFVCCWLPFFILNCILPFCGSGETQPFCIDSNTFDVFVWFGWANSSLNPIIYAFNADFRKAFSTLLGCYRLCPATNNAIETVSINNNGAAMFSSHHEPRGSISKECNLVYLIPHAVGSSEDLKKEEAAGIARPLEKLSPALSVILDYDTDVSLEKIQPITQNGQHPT
D1 ag: activates the human D1 dopamine receptor | P21728 | HEK293 T-REx D1 cells, calcium flux, agonist mode | activation, % at 2 µM | hit rate 1% among 360,000 | AID 504660
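Tetracycline-induced HEK293 TREx D1 cells, force-coupled to calcium signalling, were dye-loaded with a no-wash calcium kit. Compound was pin-added after a 10 s baseline. Fluorescence was read kinetically at 1 cycle/s for 180 s, with calcium rises flagged as agonism.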
TRHR PAM: allosteric enhancers of human TRH receptor | hit rate 0.66% among 360,000 | enhancement, % at 2 µM | P34981 | AID 493056 | TRHR cells, fluo-8 calcium fluorescence, EC20 TRH enhancement; in the data active = enhancement above about 30%
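TRHR-expressing cells loaded with fluo-8 calcium dye were read kinetically (ex 480/em 530) during compound addition, then stimulated with an EC20 of TRH (10 nM final). Enhancement of the Gq-mediated intracellular calcium response was scored.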
D1 antag: antagonists of human D1 dopamine receptor. P21728. HEK293 TREx D1 cells, calcium flux, dopamine EC80; hits give low values. activity change, negative = inhibition, % at 10 µM. hit rate 3.2% among 360,000. AID 504652; in the data active = activity change below about -30%
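Antagonism measured as reduced calcium response to an EC80 dopamine addition following 180 s compound pre-read; cells were inducible HEK293 Trex D1 plated overnight at 30 C, read kinetically at 1 cycle/sec.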
TRHR agonist: TRH receptor (human) agonism; P34981; TRHR cells, calcium flux fluo-8, FDSS agonist mode; activation, % at 2 µM; hit rate 0.18% among 360,000; AID 493084
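Steps: seed TRHR cells overnight; add fluo-8 no-wash Ca dye, RT 30 min–1.5 h; record 10 s baseline; pin-transfer compounds; monitor fluorescence 1 cycle/s for the agonist window. Calcium increases flag candidate agonists.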
Hits are given with their value; – = inactive; · = no result given; ! = not confirmed by another sample. Rule as the data show it, unless noted: active = activation above about 30%; inactive = the rest.

SMILES | D1 PAM | D1 ag | TRHR PAM | D1 antag | TRHR agonist
CCc1ccccc1NC(=O)CN1CCCN(Cc2cc(C)ccc2C)S1(=O)=O | – | 32.6 | – | – | –
CCOCc1c(C(=O)Nc2ccc3nc(N4CCOCC4)sc3c2)oc2ccccc12 | – | – | – | -32 | –
CC1CCCC(NC(=O)c2ccc(CNc3c(N4CCCC4)c(=O)c3=O)cc2)C1C (stereo not drawn) | – | – | – | -32 | –
COc1cccc(CNCCSc2nnnn2-c2ccccc2)c1OC | – | – | – | – | –
CCCN1CCc2c(sc(NC(=O)c3ccc(S(=O)(=O)N(C)c4ccccc4)cc3)c2C(=O)NC)C1 | – | 63.2 | – | – | –
CCN1/C(=C/C=C/c2oc3ccc(-c4ccccc4)cc3[n+]2CC)Oc2ccc(-c3ccccc3)cc21 | – | 547 | – | -84 | 317
CCc1ccc(C2(C)SC(NC(C)=O)=NN2C(C)=O)cc1 (stereo not drawn) | – | 56 | – | – | –
Cc1cccc2sc(N(Cc3cccnc3)C(=O)Cc3ccccc3)nc12 | – | – | – | · | –
CC(=O)Nc1ccc(S(=O)(=O)Nc2cccc3cccnc23)cc1 | – | – | – | -55 | –
CCOC(=O)C1CCN(C(c2cccs2)c2sc3nc(C)nn3c2O)CC1 (stereo not drawn) | – | – | – | – | –
CCOc1cc(C2C(C#N)=C(N)OC3=C2C(=O)CC(C)(C)C3)cc([N+](=O)[O-])c1O (stereo not drawn) | – | – | – | – | –
CC(=O)Nc1ccc(S(=O)(=O)N2CCN(Cc3cccs3)CC2)cc1 | – | – | – | -39.4 | –
COc1ccccc1NC(=O)Cn1cc(S(=O)(=O)Cc2ccccc2)c2ccccc21 | – | – | – | – | –
COc1ccc(CN2CCCC(C(=O)Nc3cccc(-n4cccn4)c3)C2)cc1 (stereo not drawn) | – | – | – | -53 | –
COCCN(Cc1cc2cc3c(cc2nc1Cl)OCO3)C(=O)c1ccc(C)cc1 | – | 66 | – | – | –
CC(C)CC(C(=O)O)C(C)CC(=O)Nc1ccn(-c2ccccc2)n1 (stereo not drawn) | – | – | – | – | –
COc1ccc(OC)c(NC(=O)N2CCC(N3CCN(Cc4ccc(F)cc4)C(=O)C3=O)CC2)c1 | – | – | – | – | –
CCOC(=O)N1CCN(c2ccc(C(=O)c3ccccc3)cc2F)CC1 | – | – | – | -42 | –
O=C(COC(=O)CSc1nnc(-c2ccc(Cl)cc2)o1)NCc1ccc2c(c1)OCO2 | – | – | – | -35.6 | –
O=S(=O)(c1ccc(S(=O)(=O)N2CCC3(CC2)OCCO3)cc1)N1CCCC1 | – | – | – | – | –
Cc1ccc(S(=O)(=O)Nc2cccc(-c3ccc(N4CCCCC4)nn3)c2)s1 | – | – | – | -80 | –
CCN(Cc1ccccc1)C(=O)c1cccc(S(=O)(=O)N2CCN(c3ccccc3)CC2)c1 | – | – | – | – | –
Cc1ccc(Cn2c(=O)n(-c3cc(C)cc(C)c3)c(=O)c3oc4ccccc4c32)cc1 | – | – | – | – | –
CCOC(=O)N1CCN(C(=O)c2oc3ccc(S(=O)(=O)N4CCOCC4)cc3c2C)CC1 | – | – | 34 | – | –
Oc1sc(C=Nc2ccc(F)cc2)c2ccccc12 | – | 131.6 | – | – | –
SMILES | D1 PAM | D1 ag | TRHR PAM | D1 antag | TRHR agonist
O=C(CN(C(=O)CCC(=O)Nc1nccs1)c1cccc(C(F)(F)F)c1)NCC1CCCO1 (stereo not drawn) | – | – | – | – | –
CN1C(=O)Cc2cc(S(=O)(=O)NCc3ccc(Cl)cc3)ccc21 | – | – | – | – | –
O=C(Nc1ccc(N2CCC(c3ccccc3)C2)c(C(=O)O)c1)c1ccc(Cl)cc1 (stereo not drawn) | – | – | – | – | –
CC1Cc2cc(S(=O)(=O)NCc3ccc(N(C)C)cc3)ccc2N1C(=O)C1CCC1 (stereo not drawn) | – | – | 45 | – | –
Cc1ccc(O)c(NC(=O)c2cc(-c3ccccc3O)no2)c1 | – | – | – | -31 | –
COc1cc(SC)ccc1C(=O)OCC(=O)NC(=O)NC(C)C | – | – | – | -66 | –
CC1=C(C(=O)OCc2ccccc2)C(c2ccc(Cl)cc2Cl)NC(=O)N1CCCCCC(=O)O (stereo not drawn) | – | – | – | – | –
COc1ccccc1CNC(=O)/C=C/c1cc2c(cc1Br)OCO2 | – | – | – | -30 | –
COC(=O)CSC1=C(C#N)C(c2cccc(OC)c2)CC(=O)N1 (stereo not drawn) | · | – | – | -42 | –
CC1(C)O[C@@H]2[C@H](O1)[C@@H](COS(=O)(=O)O)O[C@H]2n1cnc2c(N)ncnc21 | – | – | – | -31 | –
COCCn1c(=NC(=O)CSCC(=O)N2CCOCC2)sc2ccccc21 | – | – | – | -46.2 | –
N#Cc1ccc(S(=O)(=O)N2CCN(c3ncccn3)CC2)cc1 | – | – | – | – | –
O=C(COc1ccccc1-c1ccccc1)N/N=C/c1cccc2ccccc12 | – | – | – | – | –
Cn1c(NC(=O)c2cc(Br)ccc2Cl)cc(=O)n(C)c1=O | – | 32.8 | – | – | –
CCN(CC)c1ccc2cc(-c3nnc(-c4ccccc4)o3)c(=O)oc2c1 | – | 244 | – | – | 224
Cc1ccc(-c2nnc3c4ccccc4c(C)nn23)cc1NC(=O)c1ccccc1 | – | – | – | – | –
Clc1ccc(OCCN2CCCCC2)c(Cl)c1 | – | – | – | – | –
COc1ccc(NC(=O)CCCc2nc(-c3ccco3)no2)c(OC)c1 | – | – | – | – | –
COc1ccc(C2C(C(C)=O)=C(C)N=c3s/c(=C\c4cc(C)n(C)c4C)c(=O)n32)c(OC)c1 (stereo not drawn) | – | 121 | – | – | 53
COc1ccc(Nc2nc(NN)nc(Nc3ccc(OC)cc3)n2)cc1 | – | – | – | -31 | –
CCCCN(CCCC)C(=S)N/N=C/c1c(C)[nH]n(-c2ccccc2)c1=O | – | – | – | – | –
COc1ccc(Cn2c(C(=O)O)c(CNCc3ccco3)c3ccc(OC)cc32)cc1 | – | – | – | – | –
CN1CCc2nc3sc(C(=O)Nc4c(F)cccc4F)c(N)c3cc2C1 | – | – | – | – | –
COc1cc(CNC23CC4CC(CC(C4)C2)C3)ccc1OCc1ccccc1 | – | 85 | – | -40 | –
Cc1ccc(Nc2ccc(N3CCN(C(=O)c4cccc([N+](=O)[O-])c4)CC3)nn2)cc1 | – | – | – | · | –
SMILES | D1 PAM | D1 ag | TRHR PAM | D1 antag | TRHR agonist
Cc1ccccc1OCCn1c(=N)n(C(C)C)c2ccccc21 | – | 43 | – | – | –
Cc1ccc(NC(=O)CN(C)S(=O)(=O)c2cccs2)cc1C | – | – | – | – | –
C/C(=N\OCC(=O)OCC(=O)Nc1cc(S(C)(=O)=O)ccc1Cl)c1ccc2c(c1)OCO2 | – | – | – | – | –
CC1(C)CC(=O)c2sc(NS(=O)(=O)c3ccccc3)nc2C1 | – | – | – | -38 | –
CC(=O)c1cccc(NC(=O)CCn2nc(C)c(S(=O)(=O)N(C)C)c2C)c1 | – | – | – | -47 | –
COC(=O)c1ccccc1NC(=O)Cn1cnc([N+](=O)[O-])c1 | – | – | – | -89 | –

Compound activity (PubChem BioAssay)
